This is one part of the list. Calls of active or inactive are those of the source.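 How the source made its calls: active means inhibition above the campaign cutoff, the mean of compounds within control limits plus 3 SD (cut at about 14% in these data); inactive means the rest.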
These compounds were tested against Fibrinogen beta chain (Homo sapiens) (UniProt P02675) (assay: Tn7 displacement from DD(E) complex – biochemical, fluorescence polarization, human fibrin, Tn7 probe, confirmation (AID 720628;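 further: 100% = median FP of high control wells holding Aha-Tn7 inhibitor peptide; displacers lower polarization since freed probe rises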)). Settings: FP displacement of TRITC-Tn7 peptide from DD(E); at 8.3 µM; hits give high values; 0% set at plate's compound-well median.
Chain of Fibrinogen beta chain (Homo sapiens) (P02675 whole entry, looked up): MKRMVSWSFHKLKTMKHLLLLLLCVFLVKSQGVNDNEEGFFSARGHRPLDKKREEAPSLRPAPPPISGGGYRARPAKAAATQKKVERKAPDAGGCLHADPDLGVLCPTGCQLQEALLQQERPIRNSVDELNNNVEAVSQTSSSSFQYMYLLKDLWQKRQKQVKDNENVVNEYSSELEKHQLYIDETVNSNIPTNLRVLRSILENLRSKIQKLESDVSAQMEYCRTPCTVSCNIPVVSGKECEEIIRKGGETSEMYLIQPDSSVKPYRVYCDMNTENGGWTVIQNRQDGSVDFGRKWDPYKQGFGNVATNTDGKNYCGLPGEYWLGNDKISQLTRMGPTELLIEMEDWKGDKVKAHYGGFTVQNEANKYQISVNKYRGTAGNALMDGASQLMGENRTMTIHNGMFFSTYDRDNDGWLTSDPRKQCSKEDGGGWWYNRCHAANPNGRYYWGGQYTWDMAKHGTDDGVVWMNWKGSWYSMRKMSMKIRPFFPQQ

inhibition, inactive:
COc1cc(C(=S)N2CCOCC2)ccc1O 8.15%
O=C(COC(=O)/C=C/c1ccc(OC(F)F)cc1)NC1CCCCC1 6.98%
O=C(Nc1ccon1)c1sc2ccccc2c1Cl 6.87%
O=C(CSc1nnc(-c2ccccn2)n1-c1ccc(Cl)cc1)Nc1ccccc1-c1ccccc1 2.95%
Cc1nn(C)cc1N1C(=O)c2cccc3c(N)ccc(c23)C1=O 12.5%
CN1c2ccc(C=O)c3c(C=O)ccc(c23)N(C)C1(C)C 1.94%
Cc1cc2nc3c(=O)n(Cc4ccccc4)c(=O)[nH]c3nc2cc1N -4.02%
CC(C)(C)c1cc(CN2CCN(CCC#N)CC2)cc(C(C)(C)C)c1O 3.96%
c1cc(-c2nn[nH]n2)ccc1CN1CCCCC1 -9.45%
COc1ccc(S(=O)(=O)c2c[nH]c(=S)[nH]c2=O)cc1Cl -1.93%
CCOc1ccc(Nc2oc(Cc3ccccc3)nc2C#N)cc1 -1.34%
Cn1c(CC(=O)NNC(=O)c2ccccc2F)nc2ccccc21 4.13%
COc1ccc(N=Nc2c(-c3ccc(OC)cc3)[nH]oc2=O)cc1 -2.03%
Cc1nnc2n1N=C(c1ccc3c(c1)NC(=O)CO3)CS2 -7.07%
COc1ccc(-c2nc(CCNC(=O)c3ccc(Br)o3)cs2)cc1 1.25%
O=C(COC(=O)c1ccc([N+](=O)[O-])cc1Cl)NC(=O)c1ccccc1 2.79%

inhibition, active:
CN1C(=O)c2cccc3c(N)ccc(c23)C1=O 30.8%
